# “And” between values parts separate entries of the source, which are not always exact repeats. Equal values may be shown once. Inconclusive results are not listed. Entries that show only a call come without a potency. Values without a mark were called inactive. The source made the active and inactive calls. The call rests on the fitted dose curve; in most records, active means well fitted curve in the direction sought with a large enough effect; inconclusive means small, poorly fitted or top-dose-only effect, or another doubt; inactive means no such curve, though single readings can be large; an effect the other way counts as inactive or inconclusive.
# Assays:
# [1] = target: Cytochrome P450 3A7 (Homo sapiens) (UniProt P24462); test: Cytochrome P450 family 3 subfamily A member 7 (CYP3A7) small molecule antagonists: luciferase biochemical qHTS assay (AID 1963596); further: nearly all actives have a fitted effect of over 40% in size
# Summary of the method: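 Luminescence read-out (relative luminescence units) after 20 min with detection reagent, which stops the reaction. Enzyme, proluciferin substrate and compound preincubated 10 min, RT; NADPH regeneration system then started 1 h reaction. Ketoconazole as positive control.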
# [2] = Viability qHTS for spleen associated tyrosine kinase inhibitor (SYKi) naive MV4-11 cells (AID 1963823); further: nearly all actives have a fitted effect of over 40% in size
# Summary of the method: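 Read-out: CellTiter-Glo luminescence. Exposure: 72 hr, 37 C, 5% CO2, 95% humidity. Cells: MV4-11 without SYK inhibitor history, 500/well, qHTS format.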
# [3] = Viability qHTS for spleen associated tyrosine kinase inhibitor (SYKi) drug resistant MV4-11 cells (AID 1963824); further: nearly all actives have a fitted effect of over 35% in size; further: potency means the concentration at half of the fitted maximal effect
# Summary of the method: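 SYK-inhibitor-resistant MV4-11 AML cells were seeded at 500 per well onto compound and cultured 72 hours (37 °C, 5% CO2). CellTiter-Glo was then added, and after 10 min at room temperature, luminescence gave viability.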
# [4] = Cellular viability qHTS for adrenocortical cancer (ACC) cell line SW-13 (AID 1963989); details: SW-13 ACC cells viability, CellTiter-Glo, 48 h; activity (max response): hits give low values;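 further: cells grown in serum-free medium with ITS supplement; nearly all actives have a fitted effect of over 65% in size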
# Summary of the method: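 48 h treatment, SW-13 in ITS/DMEM serum-free; doses up to 46 uM; readout CellTiter-Glo luminescence; curve fit four-parameter logistic.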
# [5] = Cellular viability qHTS for adrenocortical cancer (ACC) cell line NCI-H295R (AID 1963990); further: nearly all actives have a fitted effect of over 60% in size
# Summary of the method: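 Compound titrations (up to 46 uM final) are applied to NCI-H295R cultures for 48 h at 37C. Viable cell number is estimated by CellTiter-Glo signal, normalised to DMSO and doxorubicin controls.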
# Chain of Cytochrome P450 3A7 (Homo sapiens) (P24462 whole entry, looked up): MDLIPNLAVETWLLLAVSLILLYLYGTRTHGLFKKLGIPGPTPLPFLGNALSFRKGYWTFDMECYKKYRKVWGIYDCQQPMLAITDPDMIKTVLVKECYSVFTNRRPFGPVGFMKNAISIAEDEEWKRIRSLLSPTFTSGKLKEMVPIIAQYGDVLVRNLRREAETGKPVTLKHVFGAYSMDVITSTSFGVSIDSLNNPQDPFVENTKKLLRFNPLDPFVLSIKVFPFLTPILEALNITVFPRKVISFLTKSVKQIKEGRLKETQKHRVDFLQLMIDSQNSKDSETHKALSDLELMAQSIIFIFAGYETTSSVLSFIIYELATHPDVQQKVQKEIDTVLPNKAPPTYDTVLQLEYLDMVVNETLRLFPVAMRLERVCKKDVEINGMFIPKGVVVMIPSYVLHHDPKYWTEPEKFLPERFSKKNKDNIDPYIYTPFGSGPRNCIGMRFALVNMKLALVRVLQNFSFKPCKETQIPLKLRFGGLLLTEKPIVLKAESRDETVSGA
SMILES,Potency [1],Potency [2],Potency [3],activity (max response) [4],Potency [5]
C=Cc1c(C)c2cc3[nH]c(cc4nc(cc5nc(cc1[nH]2)C(C)=C5CCC(=O)O)C(CCC(=O)O)=C4C)c(C)c3C=C,inactive,inactive,inactive,-8.14%,inactive
COc1cc(/C=C/C(N)=O)cc(OC)c1OC,inactive,inactive,inactive,17.9%,inactive
CCOc1ccccc1OCC1CNCCO1 (stereo not given),inactive,inactive,inactive,-0.481%,inactive
COc1ccc2c(c1)CCCC2=O,inactive,inactive,inactive,14.4%,inactive
Nc1c[n+](N2CCOCC2)no1,inactive,inactive,inactive,-4.73%,inactive
OCCN1C[C@H](O)[C@@H](O)[C@H](O)[C@H]1CO,inactive,inactive,inactive,9.26% and -11.1%,inactive
NC/C=C/C(=O)O,inactive,inactive,inactive,8.43%,inactive
O=C(O)COc1nn(Cc2ccccc2)c2ccccc12,inactive,inactive,inactive,10.3%,inactive
CCOc1nc2cccc(C(=O)O)c2n1Cc1ccc(-c2ccccc2-c2nn[nH]n2)cc1,inactive,inactive,inactive,10.5%,inactive
CC(=O)OC[C@H]1O[C@@H](n2ncc(=O)[nH]c2=O)[C@H](OC(C)=O)[C@@H]1OC(C)=O,inactive,inactive,inactive,-6.84%,inactive
OC[C@H]1O[C@@H](n2cnc3c2NC=NC[C@H]3O)C[C@@H]1O,inactive,inactive,inactive,12.8%,inactive
CCCCOCCOC(=O)c1cccnc1,inactive,inactive,inactive,-1.25%,inactive
Cc1c(N)cccc1C(F)(F)F,inactive,inactive,inactive,12.6%,inactive
COc1ccc(OC)c(C(O)CNC(=O)CN)c1 (stereo not given),inactive,inactive,inactive,12.3%,inactive
C[C@H]1NCc2cc(-c3ccc4c(=O)c(C(=O)O)cn(C5CC5)c4c3OC(F)F)ccc21,inactive,inactive,inactive,-8.27%,inactive
CO[C@]1(NC(=O)CSC(F)F)C(=O)N2C(C(=O)O)=C(CSc3nnnn3CCO)CO[C@H]21,inactive,inactive,5.8 µM (active),-9.56%,inactive
O=C(O)[C@H](O)c1ccccc1,inactive,inactive,inactive,6.97%,inactive
Cc1nc(-c2ccc(Cl)cc2)oc1COC(C)(C)C(=O)O,inactive,inactive,inactive,-4.84%,inactive
NC(=O)NC1NC(=O)NC1=O (stereo not given),inactive,inactive,inactive,10.7%,inactive
O=C(NCC(O)CO)c1c(I)c(C(=O)NCC(O)CO)c(I)c(N(CCO)C(=O)CO)c1I (stereo not given),inactive,inactive,inactive,-7.35%,inactive
C[C@H]1[C@H]2CC[C@H]3[C@@H]4CC=C5C[C@@H](N(C)C)CC[C@]5(C)[C@H]4CC[C@]23CN1C,inactive,inactive,inactive,-17.7%,inactive
O=C1NCC2(CCN(CCc3ccccc3)CC2)O1,inactive,inactive,inactive,4.78%,inactive
Cn1c(=O)c2c(ncn2CC2OCCO2)n(C)c1=O,inactive,inactive,inactive,8.06% and -6.96%,inactive
O=C(NCCCN1CCOCC1)c1ccc(Cl)cc1,inactive,inactive,inactive,5.56%,inactive
CC(C)NC[C@@H](O)COc1ccc(CC(N)=O)cc1,inactive,inactive,inactive,7.4%,inactive
CC(O)CN(CCN(CC(C)O)CC(C)O)CC(C)O (stereo not given),inactive,inactive,inactive,5.94%,inactive
NC(=O)N1c2ccccc2C=Cc2ccccc21,inactive,inactive,inactive,8.83%,inactive
NC(N)=NS(=O)(=O)c1ccc(N)cc1,inactive,inactive,inactive,7.35%,inactive
CCOC(=O)OC(C)OC1=C(C(=O)Nc2ccccn2)N(C)S(=O)(=O)c2ccccc21 (stereo not given),inactive,inactive,inactive,1.88%,inactive
O=[N+]([O-])c1cncn1CCN1CCOCC1,inactive,inactive,inactive,13.4% and -13.9%,inactive
